In the library only some 4.1% were active in any assay of this set; here they are far more common.
Anthrax LF inh2: anthrax lethal factor protease inhibition; P15917; multiplex microsphere protease cleavage assay, LF; inhibition, % at 10 µM; 0.12% of 360,000 active; AID 588501; also: plate controls were buffer without enzyme for full effect and enzyme alone for no effect
BoNT A protease: blocks Botulinum neurotoxin A light chain protease; inhibition, % at 10 µM; 0.17% of 360,000 active; multiplex microsphere protease substrate cleavage, flow cytometry; also: plate controls were buffer without enzyme for full effect and enzyme alone for no effect
MazEF act: increases E. coli MazEF RNase cleavage of RNA. P0AE70. FAM/BHQ RNA-DNA oligo cleavage fluorescence, 5 h. activation, % at 20 µM. 0.32% of 350,000 active. AID 504720; in the data active = activation above about 50%
Autofluor counter: compound fluorescence in toxin protease inhibitor counterscreen; compound autofluorescence counterscreen, microsphere flow cytometry; hits give high values; fluorescence intensity (test concentration not listed); 3.1% of 360,000 active; in the data active = fluorescence intensity above about 16000; inconclusive = no clear call, values can overlap the other calls
VHR inh abs: DUSP3 (human) phosphatase inhibition; inhibition, % at 13.3 µM; P51452; recombinant VHR phosphatase, pNPP absorbance; 0.52% of 290,000 active; in the data active = inhibition above about 50%
BoNT-F LC inh: inhibitors of Botulinum neurotoxin F light chain protease. Multiplex microsphere protease cleavage assay, flow cytometry. inhibition, % at 10 µM. 0.22% of 360,000 active. AID 588497; in the data active = inhibition above about 35%, passing the limit was not always enough; inconclusive = no clear call, values can overlap the other calls; also: plate controls were buffer without enzyme for full effect and enzyme alone for no effect
Active calls of the source: *. Rule as the data show it, unless noted: active = inhibition above about 30%; inconclusive = no clear call, values can overlap the other calls; inactive = below that.

O=C(COc1cc2oc(=O)c3c(c2cc1Cl)CCC3)Nc1ccc(CN2CCOCC2)cc1 was read as Anthrax LF inh2 -2.4, BoNT A protease 1.5, MazEF act -40.7, Autofluor counter 4229, VHR inh abs -9.7 and BoNT-F LC inh -0.4.
O=C(CCN1C(=O)c2ccccc2C1=O)Nc1ccc(S(=O)(=O)N2CCOCC2)cc1 was read as Anthrax LF inh2 -2.2, BoNT A protease -6.5, MazEF act -0.2, Autofluor counter 22292*, VHR inh abs 3.5 and BoNT-F LC inh -6.0.
`Cc1nc(Nc2ncc3c(n2)CC(C)(C)CC3=O)nc2ccccc12` gave Anthrax LF inh2 -10.5, BoNT A protease -1.6, MazEF act 1.5, Autofluor counter 4797 and BoNT-F LC inh -5.7.
C=CCn1c(NC(=O)c2ccc(C)cc2)nc2ccccc21 was read as Anthrax LF inh2 -10.8, BoNT A protease -1.9, MazEF act 10.9, Autofluor counter 3860, VHR inh abs 53.9* and BoNT-F LC inh 7.5.
`CC1CCCC(NC(=O)COC(=O)/C=C/c2ccc(F)cc2)C1C` (stereo not drawn) gave Anthrax LF inh2 5.1, BoNT A protease -0.6, MazEF act -3.2, Autofluor counter 3755 and BoNT-F LC inh -6.9.
O=C(c1ccccc1)c1nn(-c2ccccc2)c2nnc(Cc3ccccc3)c(=O)n12 was read as Anthrax LF inh2 -1.8, BoNT A protease -1.6, MazEF act 9.2, Autofluor counter 17139*, VHR inh abs -4.7 and BoNT-F LC inh -1.7.
N#Cc1c2ccc([N+](=O)[O-])cc2[n+]([O-])n1-c1ccccc1 was read as Anthrax LF inh2 -0.8, BoNT A protease -0.3, Autofluor counter 3847 and BoNT-F LC inh -1.9.
`COCC(C)NC(C(=O)Nc1cccc(C(C)=O)c1)c1ccccc1` (stereo not drawn) gave Anthrax LF inh2 -2.0, BoNT A protease 0.0, MazEF act 5.5, Autofluor counter 4178, VHR inh abs 12.9 and BoNT-F LC inh 7.2.
Screening Cc1c(NC(=O)Nc2ccc(Cl)cc2)c(=O)n(-c2ccccc2)n1C returned Anthrax LF inh2 -1.9, BoNT A protease -0.7, MazEF act 8.1, Autofluor counter 10751, VHR inh abs 2.6 and BoNT-F LC inh -8.5.
`CC(=Nc1ccccc1)C1=C(O)CC(C)(C)CC1=O` gave Anthrax LF inh2 -10.3, BoNT A protease -1.2, MazEF act 1.5, Autofluor counter 4531, VHR inh abs 11.6 and BoNT-F LC inh -8.0.
Screening CCCCOc1ncnc2c1[nH]c1ccc(OCC)cc12 returned Anthrax LF inh2 -0.5, BoNT A protease 1.5, MazEF act -4.1, Autofluor counter 18958*, VHR inh abs 7.1 and BoNT-F LC inh 1.3.
Screening CN(C)C(=O)COn1c(SCC(=O)N(C)C)nc2ccccc2c1=O returned Anthrax LF inh2 -3.6, BoNT A protease 0.4, MazEF act -0.1, Autofluor counter 20262*, VHR inh abs 12.3 and BoNT-F LC inh -1.2.
Screening O=C(NC1CCCCC1)n1c(=O)oc2ccc(Cl)cc21 returned Anthrax LF inh2 -2.3, BoNT A protease -1.1, MazEF act -7.5, Autofluor counter 23566*, VHR inh abs -2.0 and BoNT-F LC inh -1.4.
Screening COCCCNC(=O)c1ccc2c(c1)CCN2S(C)(=O)=O returned Anthrax LF inh2 2.1, BoNT A protease 3.9, MazEF act 8.9, Autofluor counter 22130*, VHR inh abs -14.0 and BoNT-F LC inh 3.4.
CCOC(=O)Cc1csc(NC(=O)CSc2nnc(-c3ccncc3)o2)n1 was read as Anthrax LF inh2 -3.2, BoNT A protease -1.1, MazEF act -1.6, Autofluor counter 4305, VHR inh abs 53.0* and BoNT-F LC inh -9.0.
Screening O=C(CN1CCN(Cc2ccccc2)CC1)NC(=O)NCc1ccco1 returned Anthrax LF inh2 -0.3, BoNT A protease 0.6, MazEF act -16.1, Autofluor counter 2506, VHR inh abs 3.8 and BoNT-F LC inh -2.3.
Screening CCOc1ccc(Nc2nc(NCCN3CCOCC3)nc(OC)n2)cc1 returned Anthrax LF inh2 -3.4, BoNT A protease inconclusive, MazEF act 7.4, Autofluor counter 22883*, VHR inh abs 37.1 and BoNT-F LC inh -0.3.
For CCCNC(=O)Cn1cnc2sc(C(=O)N3CCCC(C(=O)OCC)C3)c(C)c2c1=O (stereo not drawn) the results were Anthrax LF inh2 3.5, BoNT A protease 0.2, MazEF act 11.8, Autofluor counter 4611, VHR inh abs 21.4 and BoNT-F LC inh 7.5.

Source: PubChem
